Most compounds without a hit are left out; they make up all but 18% or so of the library.
TDP1 cell noCPT: qHTS for Inhibitors of human tyrosyl-DNA phosphodiesterase 1 (TDP1): qHTS in cells in absence of CPT; DT40 Tdp1-/- hTDP1 cells, no CPT, ATP luminescence, 48 h; Potency, µM (top dose mostly 46.2 µM), hits mostly inhibitors; 15% of 420,000 active; note: nearly all actives have a fitted effect of over 55% in size
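Camptothecin absent (DMSO only). Human TDP1-complemented DT40 knockout cells, 400 cells/well, 37 °C for minimum 48 hr; ATP measured via CellTiter-Glo, 30 min dark incubation, luminescence.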
Six1-Eya2 inh: Six1/Eya2 interaction inhibition | activity change, % (no concentration beside the values) | AlphaScreen GST-Six1/His-Eya2 binding, biochemical; active compounds read low | 0.56% of 360,000 active | Q15475+O00167 | AID 651725; in the data active = activity change below about -65%; inconclusive = mostly about -30% to -63%
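Compounds are tested against tagged Six1 and Eya2 proteins bridged by glutathione donor and nickel acceptor beads; after a one-hour incubation at 37 °C without light, AlphaScreen emission is recorded.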
IL1B secr inh: blocks inflammasome-driven IL-1 beta release | THP-1 LPS/ATP IL-1B secretion, AlphaLISA, 16 h; active compounds read low | activity change, % at 57.5 µM | 4.7% of 360,000 active | AID 743279; in the data active = activity change below about -50%; inconclusive = mostly about -30% to -49%
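Secreted IL-1B measured by AlphaLISA bead assay after 16 h compound exposure of THP-1 cells; compounds (final up to 57.5 uM) added 1 h before LPS (250 ng/mL) and ATP (1.25 mM) stimulation; lower signal means less secretion.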
TDP1 inh: blocks human tyrosyl-DNA phosphodiesterase 1. recombinant TDP1, AlphaScreen DNA substrate cleavage. Potency, µM (highest dose often 130 µM), usual class: inhibitors. 0.28% of 350,000 active. Q9NUW8; note: nearly all actives have a fitted effect of over 40% in size
Target sequence (Q9NUW8 whole entry, looked up): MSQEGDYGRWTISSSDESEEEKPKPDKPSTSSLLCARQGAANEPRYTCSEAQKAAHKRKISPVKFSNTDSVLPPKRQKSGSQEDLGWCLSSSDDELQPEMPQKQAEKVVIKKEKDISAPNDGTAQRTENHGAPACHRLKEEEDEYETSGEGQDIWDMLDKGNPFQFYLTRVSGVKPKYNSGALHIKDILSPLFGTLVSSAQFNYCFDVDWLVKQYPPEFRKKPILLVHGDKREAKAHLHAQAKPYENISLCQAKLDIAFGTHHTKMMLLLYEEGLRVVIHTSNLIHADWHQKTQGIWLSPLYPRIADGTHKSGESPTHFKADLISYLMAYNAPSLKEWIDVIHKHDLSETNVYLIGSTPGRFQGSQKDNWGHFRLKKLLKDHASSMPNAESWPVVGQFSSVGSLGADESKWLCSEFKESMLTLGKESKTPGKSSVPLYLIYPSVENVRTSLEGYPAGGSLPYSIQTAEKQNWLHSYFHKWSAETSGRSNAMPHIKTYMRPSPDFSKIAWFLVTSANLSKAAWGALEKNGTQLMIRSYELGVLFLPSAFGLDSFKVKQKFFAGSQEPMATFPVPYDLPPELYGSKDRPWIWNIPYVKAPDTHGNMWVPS
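E. coli-derived human Tdp1, 1 nM final. Cpd preinc 15 min RT; substrate 15 nM final, 5 min RT; AS bead mix 10 ug/ml final, 10 min RT. Signal loss = tyrosine-FITC cleavage. No-enzyme wells = max signal.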
CtBP-E1A blk: CtBP/E1A binding inhibition; AID 651724; 0.49% of 340,000 active; AlphaScreen GST-E1A/His-CtBP binding, 1536-well; active compounds read low; activity change, % (test concentration not listed); in the data active = activity change below about -65%; inconclusive = mostly about -30% to -63%
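Protein mix (5X: 125 nM each GST-E1A, His-CtBP) was incubated with pinned compound 2 h at 37 deg C in dark, in 50 mM Tris pH 8.0 buffer with 300 mM NaCl. Glutathione donor and nickel acceptor beads followed; AlphaScreen signal read after 1 h.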
TDP1 cell CPT: DT40-hTDP1 cell growth loss with CPT; AID 686979; Potency, µM (titrated, usually from 46.2 µM), actives largely listed as inhibitors; 12% of 420,000 active; chicken DT40 Tdp1-/-;hTDP1 cells + 20 nM CPT, ATP luminescence, 48 h; note: nearly all actives have a fitted effect of over 55% in size
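Chicken DT40 Tdp1-/- cells stably complemented with human TDP1 were seeded at 400 cells/well in medium containing 20 nM camptothecin, exposed to pin-transferred compounds, and grown at 37 °C for at least 48 hr. Viability was read as ATP luminescence.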
Numbers stand for hits; 0 = inactive; ? = inconclusive; - = no result given; [ ] = remark or other dose. Unless noted, calls come from the whole dose curve; as a rule, active = well fitted curve in the direction sought with a large enough effect; inconclusive = small, poorly fitted or top-dose-only effect, or another doubt; inactive = no such curve, though single readings can be large; an effect the other way counts as inactive or inconclusive.

SMILES	TDP1 cell noCPT	Six1-Eya2 inh	IL1B secr inh	TDP1 inh	CtBP-E1A blk	TDP1 cell CPT
COc1cccc(C2CC(=O)Nc3c2c(=O)n(C)c(=O)n3C)c1OC (stereo not drawn)	0	0	0	0	0	0
CCCOc1ccc(C(=O)NNC(=S)NC(=O)c2ccccc2)cc1	16.4µM	0	0	-	-	?
COc1ccc(-c2nc3ccc(Cl)cn3c2Cc2ccsc2)cc1OC	?	0	0	-	0	?
COc1ccc(NC(=O)CSc2ccc(F)cc2)cc1S(=O)(=O)N1CCCCC1	0	0	0	0	0	21µM
CC(C)Oc1ccccc1C1Nc2ccccc2C(=O)N1c1ccc2c(c1)OCCO2 (stereo not drawn)	?	0	0	0	0	?
COc1ccc(NC(=O)/C=C/c2ccc(OC(F)F)cc2)cn1	?	0	-53.9	-	0	0
Cn1cc(CN2CCC(C(=O)NC(c3ccc(F)cc3)c3ccc4ccccc4n3)CC2)c2ccccc21 (stereo not drawn)	7.31µM	?	-80.7	-	?	11.6µM
O=C1C2(CCCC13COC(c1ccc(O)cc1)OC3)COC(c1ccc(O)cc1)OC2 (stereo not drawn)	0	0	0	0	0	0
COc1ccc(C(=O)Nc2cc(C)on2)c(OC)c1	0	0	0	-	0	0
COc1ccc(-c2nc3cc(C)c(Br)c(C)n3c2CC(C)(C)C)cc1OC	0	0	0	-	0	0
CCn1c(SCC(=O)N2CCN(c3ccccc3)CC2)nnc1-c1ccncc1	-	-	-	0	-	-
Cc1cccc(N2CCN(C(=O)c3cnn(-c4ccc(F)cc4F)c3C3CCN(C(=O)OC(C)(C)C)CC3)CC2)c1C	21µM	-	-	0	-	21µM
O=c1cc(CN2CCN(S(=O)(=O)c3cccc(Cl)c3)CC2)c2ccc(O)cc2o1	18µM	0	0	0	0	?
Cc1ccc(NC(=O)c2c(C)nc3sc(C(=O)Nc4ccc(F)cc4)c(N)c3c2-c2ccc(C)o2)c(C)c1	18µM	-	-	0[12.3 µM]	-	?
Cc1nc([N+](=O)[O-])cn1C(C)C	0	0	0	0	0	0
Nc1nc(Nc2cccc(F)c2)nc2ccccc12	18µM	0	-111	0	0	18µM
CCN1CCN(S(=O)(=O)c2ccc(Cl)c(C(=O)Nc3cc(Cl)ccc3N3CCOCC3)c2)CC1	?	0	-62.2	0	0	?
O=C(c1ccco1)n1nc(-c2ccccc2)nc1NCc1ccc(Cl)cc1	-	-	-	0	-	-
Cc1ccc(-c2ccc(/C=N/n3cnnc3)o2)cc1Cl	0	0	0	0	0	0
CC1(C(=O)NC2CCCCC2)Cc2ccccc2C(=O)N1Cc1ccc(F)cc1 (stereo not drawn)	?	-	-	0	-	?
COc1ccc2c(c1)CCCC(Br)C2=O (stereo not drawn)	3.3µM	0	-67	-	0	5.2µM
O=[N+]([O-])c1ccc(S(=O)(=O)c2cccc(C(F)(F)F)c2)nc1	0.65µM	0	-102	-	0	2.6µM
COc1ccc(NS(=O)(=O)c2ccc3oc(=S)[nH]c3c2)cc1	0	0	0	0	0	0
O=C(N[C@@H](Cc1ccccc1)C(=O)O)c1c(F)c(F)c(F)c(F)c1F	0	0	0	0	-	0
C[C@@H]1CC[C@H](Cc2ccc(-n3cccc3)cc2)N1C(=O)OC(C)(C)C	18µM	0	0	-	0	?
SMILES	TDP1 cell noCPT	Six1-Eya2 inh	IL1B secr inh	TDP1 inh	CtBP-E1A blk	TDP1 cell CPT
CCOC(=O)C1=C(C)Nc2ccccc2N=C1NC(=O)c1oc2ccccc2c1COC	16.4µM	0	0	0	0	20.6µM
CC(C(=O)NC1CCCc2ccccc21)N1C(=O)C2CCCCC2C1=O (stereo not drawn)	0	0	0	0	0	0
O=C(c1ccccc1)c1ccc(OCC(O)CNCc2ccc(F)cc2)cc1 (stereo not drawn)	0	0	-72	-	0	0
COc1ccc(OC)c(NC(=O)c2cc3c(Cl)nc4ccccc4c3s2)c1	?	0	0	0	0	?
COc1ccc(/C=N/Nc2cc(N3CCCC3)nc(N3CCCC3)n2)cc1	20.6µM	?	-90.8	0	0	20.6µM
CCOC(=O)C(C)Sc1ccc2nnc(-c3ccc(OCC)cc3)n2n1 (stereo not drawn)	0	-	-	0	-	10µM
Cc1ccc(OCCNC(=O)c2ccccc2O)cc1	?	0	0	-	0	?
O=C(CSc1nnc(-c2ccc(Cl)cc2)n1Cc1ccco1)Nc1ccc2c(c1)OCCO2	?	0	?	0	0	?
CC(C)CCN(C)C1CCN(S(=O)(=O)c2cccc(C(F)(F)F)c2)CC1	0	0	-53	0	0	0
Cc1nn(Cc2ccc(Cl)cc2)c(C)c1NC(=O)CSc1n[nH]c(C)c1[N+](=O)[O-]	20.6µM	0	0	0	0	25.9µM
O=C(Nc1cccc(Cl)c1)NC1(C(=O)NCc2cccs2)CCCCC1	26µM	0	0	0	0	21µM
O=C(c1ccc2ccccc2c1)N1CCN(S(=O)(=O)/C=C/c2ccccc2)CC1	25.9µM	0	0	0	0	16.4µM
CCOc1ccc(NCc2nc3ccccc3n2CCOc2ccc(C)cc2)cc1	8.2µM	-	-	0	-	6.5µM
COCOCCn1cc(CN2CCS(=O)(=O)N(Cc3ccc(-c4ccc(Cl)cc4)cc3)C(C(C)C)C2=O)nn1 (stereo not drawn)	20.6µM	0	0	-	0	18.4µM
COc1ccc(OC)c(-c2csc(NC(=O)c3ccc(F)cc3)n2)c1	?	0	0	0	-	7.31µM
CN(C(=O)COC(=O)Cc1c[nH]c2ccccc12)c1c(N)n(Cc2ccccc2)c(=O)[nH]c1=O	0	0	0	0	0	0
C=CCN(CC=C)c1ccc(/C=C/c2ccnc3ccccc23)cc1	?	-	-	-	-	18µM
CCC(C)NS(=O)(=O)c1ccc(S(=O)(=O)N2CC=C(c3ccc(F)cc3)CC2)cc1 (stereo not drawn)	18µM	0	0	0	0	16µM
COc1ccccc1N(C)S(=O)(=O)c1ccc(C(=O)OCC(=O)N(C(C)C)C(C)C)cc1	0	0	0	0	0	0
Cc1ccc(SCCNC(=O)c2ccc([N+](=O)[O-])c(C)c2)cc1	0	0	?	0	0	0
COc1ccc(NC(=O)N2CCCc3ccccc32)cc1OC	0	0	0	0	0	0
O=C(CSCC(=O)N1CCCCC1)Nc1nc(-c2ccccc2)c(-c2ccccc2)s1	16µM	0	0	0	0	18µM
CCN(CC)c1cccc(OCC(=O)N2c3ccccc3CC2C)c1 (stereo not drawn)	18µM	?	0	0	-	?
O=C(O)/C=C/C(=O)Nc1ccc(Cl)cc1C(=O)c1ccccc1	?	0	0	0	0	?
CCOC1=C2CN(S(=O)(=O)c3ccc(C)cc3)C(c3cccc(Cl)c3)CC2N(S(=O)(=O)c2ccc(C)cc2)C(c2ccncc2)C1 (stereo not drawn)	16µM	0	0	-	0	15µM
C=CCn1c(SCC(=O)NCC2CCCO2)nnc1C1CCCCC1 (stereo not drawn)	0	0	0	0	0	0
CCNC(=O)COC(=O)C1CCC(=O)N(c2ccc(OC)cc2)C1c1ccc(OC)cc1 (stereo not drawn)	0	0	0	0	0	0
CCN(CC(=O)Nc1ccc(NC(C)=O)cc1)C(=O)c1ccc(COc2ccc(C(C)(C)C)cc2)cc1	23µM	0	-51	-	0	?

High-throughput results: PubChem, National Center for Advancing Translational Sciences (NCATS)
